# Source: PubChem BioAssay (National Center for Advancing Translational Sciences (NCATS))
# Marburg entry inh = inhibitors of Marburg virus binding or cell entry. Marburg virus pseudotyped entry inhibition, cell reporter. Potency, µM (series often up to 37.8 µM), inactives show at the highest dose activity change, negative = inhibition, most hits filed as inhibitors. 300,000 tested, 1.8% active; calls by dose curve; tested in HEK293 cells; further: potency means the concentration at half of the fitted maximal effect
# HCMV inh = human cytomegalovirus inhibition | HFF cells, HCMV-luciferase reporter, 72 h; active compounds read low | activity change, negative = inhibition, % at 57.5 µM | 410,000 tested, 4.5% active; in the data active means activity change below about -60%; inconclusive means no clear call, values can overlap the other calls; inactive means above about -39%
#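 Steps: HFFs plated, 16 h 37C; compounds added; HCMV-luciferase added to MOI 1 PFU/cell; 72 h 37C; OneGlo reagent, 5 min room temperature; luminescence read, normalized to controls.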
# HCV inh = inhibitors of hepatitis C virus infection | Huh7.5.1 HCVcc-Cre infection, luciferase reporter, 44 h | Potency, µM (series often up to 41.8 µM), for inactives: at the highest dose activity change, negative = inhibition, usual class: inhibitors | 340,000 tested, 3.4% active | AID 651820; active means well fitted inhibition curve with a large enough effect; inconclusive means small, poorly fitted or top-dose-only effect, or another doubt; inactive means no such curve, though single readings can be large or run the other way; further: potency means the concentration at half of the fitted maximal effect
#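 Antiviral activity was scored by luciferase reporter output from cells infected with HCVcc-Cre (~0.5 moi) in presence of compound, 44 h infection period, cells seeded 1,000/well 4 h prior.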
# Vaccinia Venus = inhibitors of vaccinia virus (Venus reporter); Vaccinia virus Venus reporter expression, fluorescence; Potency, µM (titrated, usually from 36.5 µM), for inactives: at the top dose activity change, negative = inhibition, most hits filed as inhibitors; 330,000 tested, 0.46% active; AID 720580; calls by dose curve; tested in A549 cells; further: potency means the concentration at half of the fitted maximal effect; nearly all actives have a fitted effect of over 30% in size
# Lassa entry inh = Lassa virus entry inhibition; Lassa virus pseudotype entry inhibition, cell reporter; Potency, µM (doses to about 37.9 µM), without a hit: at the top dose activity change, negative = inhibition, usual class: inhibitors; 300,000 tested, 1.2% active; AID 540256; calls by dose curve; tested in HEK293 cells; further: potency means the concentration at half of the fitted maximal effect; nearly all actives have a fitted effect of over 50% in size
# VACV mCherry inh = vaccinia inhibition (mCherry reporter) | Vaccinia virus mCherry reporter infection, fluorescence | Potency, µM (top dose mostly 36.5 µM), for the others: top-dose activity change, negative = inhibition, actives largely listed as inhibitors | 310,000 tested, 0.63% active | AID 720579; calls by dose curve; tested in A549 cells; further: potency means the concentration at half of the fitted maximal effect; nearly all actives have a fitted effect of over 35% in size
# An asterisk follows results filed as active; i = inactive; ? = inconclusive; . = no result shown; + = active, no number; [ ] = dose if it differs, or a comment. A selection: hits, their analogues and other compounds. The true share with any hit is near 7.8%. On the % scale 0 is the no-effect control and ±100 the full control effect.
SMILES,Marburg entry inh,HCMV inh,HCV inh,Vaccinia Venus,Lassa entry inh,VACV mCherry inh
COc1ccc(C)cc1NC(=O)c1cc(S(=O)(=O)N2CCC(C)CC2)ccc1F,.,-23.9,.,-12.7%,-2.2%[46.1 µM],-7.9%
COc1ccc(OC)c(C(c2nnnn2C2CCCC2)N2CCc3ccccc3C2)c1 (stereo not drawn),?,-9.5,11.2µM*,?,?,.
Cc1cc2ncc(-c3cccc(Br)c3)nc2cc1C,.,132.9,.,.,.,.
C=C(C)C(=O)Nc1cccc(C2=NOC3(C2)C[C@@H](C(N)=O)N(C(=O)/C(C)=C/C)C3)c1 (stereo partly drawn),.,-32.5,16.1%,-14.1%,.,i
CC(=O)Oc1ccc(-c2nc3cc(Cl)ccc3c(=O)o2)cc1,28.0%[46.1 µM],-78.4*,15.8%,17.8%,13.7%[46.1 µM],-16.2%
CC(=O)Nc1ccc(NC(=O)Cn2c(=O)n(-c3ccccc3)c(=O)c3oc4ccccc4c32)cc1,?,0.0,-1.8%,-9.9%,-0.8%,3.1%
COc1ccc(NC(=O)N2c3ccc(OC)cc3[C@@H](NCc3ccc(C)o3)[C@H](C)[C@H]2c2ccccc2)cc1,.,6.3,.,.,.,.
O=C(Nc1ccccc1)c1nc[nH]c1C(=O)NCc1ccccc1,.,-0.5,-12.7%,?,.,-24.1%
Cc1ccc(-c2csc(N(CCCN(C)C)C(=O)c3ccco3)n2)cc1,?,-12.6,?,-8.1%,-10.4%,-4.2%
O=C(/C=C/c1ccccc1)NC(NC(=S)Nc1ccc(Cl)cc1)C(Cl)(Cl)Cl (stereo not drawn),4.61µM*,?,?,.,?,.
Cc1ccc(S(=O)(=O)CCC(=O)Nc2nc(-c3ccncc3)cs2)cc1,.,-10.0,14.0%,.,.,.
COC(=O)c1ccc(NCc2cc(O)ccc2O)cc1O,?,-6.5,?,2.1%,20µM*,-22.7%
COc1cccc(C(=O)Nc2ccc(NC(=O)c3ccc(C(C)(C)C)cc3)cc2)c1,.,-96.9*,.,-17.1%,5.7%[46.1 µM],-3.5%
CCOc1ccccc1NC(=O)C1CCN(S(=O)(=O)c2c(C)noc2/C=C/c2ccco2)CC1,2.8%[46.1 µM],-37.8,.,-9.7%,?,i
CCc1ccc(C(=O)OCC(=O)c2c(N)n(CC(C)C)c(=O)n(C)c2=O)cc1,?,-64.8*,?,-15.0%,?,-22.4%
COc1cc(NC(=O)c2ccc([N+](=O)[O-])o2)ccc1NC(=O)c1cccs1,?,-4.4,?,10µM*,?,10µM*
Oc1ccc(Cl)cc1C1C=C(c2ccc3c(c2)OCO3)NC(c2ccc(C(F)(F)F)cc2)N1 (stereo not drawn),.,.,.,-11.5%,.,15.8%
C=CC[C@@H]1C=C[C@H](ON=C[C@@H](N[S+](=O)([O-])c2ccc(C)cc2)[C@H](C)C=CCC(=O)OC)[C@H](CO)O1,-13.8%[14.2 µM],.,.,.,.,.
Cc1cccc(-c2nc(CSCC(=O)N3CCN(c4ccccn4)CC3)c(C)o2)c1,?,-66.2*,11.2µM*,.,?,.
O=C(Nc1ccc2nc3n(c(=O)c2c1)CCCC3)c1cccc([N+](=O)[O-])c1,6.0%,-22.4,?,-25.7%,11.9%,-10.0%
COC(=O)Cn1c(=O)c2c(nc3n2CCCN3CCc2ccccc2)n(C)c1=O,5.4%[46.1 µM],-64.0*,-0.7%,-7.1%,-0.8%[46.1 µM],-9.8%
O=C(Nc1ccc(Cn2cccn2)cc1)c1ccc(COc2ccccc2Br)cc1,-13.7%[46.1 µM],-83.4*,12.6µM*,?,?,?
Cc1cc(C)c[n+](-c2nc3ccccc3nc2[N-]S(=O)(=O)c2ccc(Cl)cc2)c1,-2.1%,-32.3,14.4%,-12.9%,-6.3%,-2.3%
Cc1ccc(-n2c(-c3ccccc3)nsc2=NC#N)cc1,.,.,.,4.47µM*,.,3.55µM*
Cc1c(NS(=O)(=O)c2ccccc2)ccc([N+](=O)[O-])c1Cl,?,-64.7*,-13.7%,?,?,?
SMILES,Marburg entry inh,HCMV inh,HCV inh,Vaccinia Venus,Lassa entry inh,VACV mCherry inh
CCc1cccc(NC(=O)CN2C(=O)COc3ccc(S(=O)(=O)N4CCC(C)CC4)cc32)c1,.,-2.6,.,-9.8%,-11.2%[46.1 µM],-10.2%
CCCCN(C)S(=O)(=O)c1ccc(C(=O)Nc2ccc(-c3nc4ccc(C)cc4s3)cc2)cc1,.,59.6,.,-0.9%[7.34 µM],6.6%[46.1 µM],-10.3%[7.34 µM]
CC(C)Oc1ccc(C(=O)Nc2ccc(N3CCN(C(=O)c4ccco4)CC3)cc2)cc1,-1.7%[46.1 µM],-39.1,-11.4%,6.1%,?,-11.9%
CC(=O)CSc1nc2cc3c(cc2cc1C#N)OCCO3,1.41µM*,-0.9,-20.0%,2.2%,?,-17.3%
CCOc1ccc(NC(=O)c2nc(S(=O)(=O)Cc3ccccc3)ncc2Cl)cc1,.,.,.,-24.5%,.,-25.1%
COc1ccccc1OCCNC(=O)c1cc(C2CC2)nc2c1cnn2C(C)C,11.6%,-16.0,1.26µM*,-24.6%,-10.5%,-29.5%
COCCNC(=O)c1cnn(-c2cccc(C)c2)c1-n1cccc1,.,+,.,-8.8%,18.8%[46.1 µM],-9.8%
COC(=O)c1cc2sc(C)cc2n1Cc1ccc(Br)cc1F,6.5%[46.1 µM],22.5,.,-10.7%,.,-3.2%
N=c1nc(-c2ccccc2)n(-c2ccccc2)s1,.,.,.,-14.0%,.,21.8%
CCOC(=O)C1(CCOc2ccccc2)CCN(Cc2cccc(OC)c2OC)CC1,?,-3.0,28.2µM*,-15.4%,?,-5.2%
Cc1cnn(-c2nc(-c3cccs3)cc(C(F)(F)F)n2)c1,1.4%,-25.0,10µM*,.,7.1%,.
O=C(CCCc1nc(-c2ccc(Cl)cc2)no1)NC1CCCCC1,?,1.3,7.08µM*,-12.5%,?,-11.1%
CC(NC(=O)c1cc(F)ccc1F)c1nnc2n1CCN(Cc1ccccc1O)CC2 (stereo not drawn),.,.,.,0.0%,.,-1.8%
COc1ccc(-c2cn(-c3ccc(Br)cc3)c3[n+]2CCS3)cc1,-25.4%,-90.2*,-24.5%,-17.8%,-4.6%,-10.2%
CCN=c1scc(-c2cccs2)n1/N=C/c1cc(OC)ccc1O,?,-95.3*,5.01µM*,-13.7%,?,-1.6%
O=C(c1ccco1)N(CC1CCCO1)c1nc(-c2ccccc2)cs1 (stereo not drawn),0.9%,-101.1*,?,.,-15.4%,.
Cc1ccc(S(=O)(=O)Nc2ccccc2C(=O)Nc2nc(-c3ccc(F)cc3)cs2)cc1,2.82µM*,-103.1*,6.31µM*,?,3.26µM*,?
Cc1ccc(CCNC(=O)c2cc3c(s2)-c2c(C)cccc2OC3)cc1,7.8%[46.1 µM],-86.1*,.,-8.0%,.,-16.6%
CCCCCCN(C(=O)CCCCCN1C(=O)NC(c2ccc(-c3ccccc3)cc2)C(C(=O)OCc2ccccc2)=C1C)C(C)C(=O)NCCCC (stereo not drawn),?,41.7,-6.1%[8.37 µM],.,?,.
Cc1ccc(C(=O)C[n+]2ccc(Cc3ccccc3)cc2)cc1,?,-88.1*,?,-7.0%,?,-13.5%
Cc1ccc(NC(=O)c2cc(S(=O)(=O)N3CCOCC3)c(Br)s2)cc1,-25.3%,-38.9,-25.4%,-16.9%,10µM*,-26.4%
CCOc1ccc(OCCSc2nc3ccccc3c(=O)[nH]2)cc1,4.1%,-10.4,12.6%,.,-7.1%,.
